Reference: PubChem BioAssay AID1850 (Southern Research Specialized Biocontainment Screening …, 2009)
The campaign covered roughly 310,000 compounds. About 1,000 (0.32%) were called active. The rule behind the calls is not given here. Only a sample is shown. Potency and affinity values are given separately.

Test: PhoP regulon inhibitors, Salmonella typhi PhoP promoter GFP reporter, confirmatory (AID 1850);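 note: 0% = induced wells with vehicle and 100% = uninduced wells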
Settings: fluorescence, 4 h, at 50 µM, active compounds read high

Row | SMILES | inhibition
1 | O=C(Nc1ccccc1C(F)(F)F)N1CCN(c2ccccn2)CC1 | 5.82% (inactive)
2 | O=C(C1CC(c2ccccc2O)=NO1)N1CCc2ccccc2C1 (centres undefined) | -3.18% (inactive)
3 | O=C(C[n+]1cccc(CNC(=O)c2ccc(OC(F)F)cc2)c1)Nc1ccc(F)cc1 | -3.3% (inactive)
4 | O=C(C[n+]1cccc(CNC(=O)c2ccc(OC(F)F)cc2)c1)Nc1cccc(C(F)(F)F)c1 | 1.69% (inactive)
5 | O=C(COC(=O)C1=COCCO1)Nc1ccc(F)cc1 | 2.51% (inactive)
6 | Cc1ccc(SCC(=O)Nc2ccc3c(c2)C(=O)NC3=O)cc1 | 5.23% (inactive)
7 | Oc1ccc(C23CC4CC(CC(C4)C2)C3)cc1O | 0.69% (inactive)
8 | Oc1ccccc1CNCC12CC3CC(CC(C3)C1)C2 | 6.43% (inactive)
9 | C=CCNC(=O)c1cccc(OC2CCN(CC(C)(C)C)CC2)c1 | -1.47% (inactive)
10 | O=C(Nc1cccc(S(=O)(=O)N2CCCC2)c1)c1ccncc1 | -14.8% (inactive)
11 | Nc1c(Cl)ncnc1N/N=C/c1ccc2ccccc2n1 | 8.37% (inactive)
12 | Nc1c(Cl)ncnc1N/N=C/c1ccncc1 | 5.13% (inactive)
13 | O=C(C[n+]1cc(Br)cc2ccccc21)c1ccc(Br)cc1 | 5.62% (inactive)
14 | O=C(C[n+]1cc(Br)cc2ccccc21)c1ccccc1 | 22% (inactive)
15 | CCCNC(=O)CSc1nnc(-c2ccc(F)cc2)o1 | -7.43% (inactive)
16 | CC1CN(CC(O)COc2ccc(C#N)cc2)CCN1CC(O)COc1ccc(C#N)cc1 (centres undefined) | 9.68% (inactive)
17 | O=C(Nc1cccc([N+](=O)[O-])c1)Nc1cccc([N+](=O)[O-])c1 | 1.71% (inactive)
18 | O=C(Cc1cccs1)Nc1cccc([N+](=O)[O-])c1 | 0.05% (inactive)
19 | CN(C)S(=O)(=O)c1cccc(-c2csc(=Nc3ccccc3)n2CCCN2CCOCC2)c1 | 4.21% (inactive)
20 | COc1ccc(C(=O)c2no[n+]([O-])c2C(=O)c2ccc(OC)cc2)cc1 | 21.3% (inactive)
21 | Cc1ccc(C(=O)c2no[n+]([O-])c2C(=O)c2ccc(C)cc2)cc1 | 19.9% (inactive)
22 | O=C(NCCN1CCOCC1)c1ccc2c(c1)N(Cc1c(F)cccc1Cl)C(=O)c1ccccc1S2 | -4.77% (inactive)
23 | CCc1nnc(NC(=O)c2cccc(S(=O)(=O)N3CCc4ccccc43)c2)s1 | -12.3% (inactive)
24 | Oc1c(Cl)cc(Cl)cc1/C=N/c1ncn[nH]1 | 3.2% (inactive)
25 | Oc1c(Br)cccc1/C=N/c1ncn[nH]1 | -5.35% (inactive)

Row | SMILES | inhibition
26 | O=[N+]([O-])C(=C1Nc2ccccc2N1)C(Cl)=C(Cl)Cl | -0.56% (inactive)
27 | O=[N+]([O-])C(=C1Nc2ccccc2N1)/C(Cl)=C(/Cl)Br | -3.57% (inactive)
28 | Cc1ccc(S(=O)(=O)NCCC(=O)Nc2ccncc2)cc1C | 9.54% (inactive)
29 | COCCNC(=O)C1CC(c2ccc(F)cc2)=NO1 (centres undefined) | -13.4% (inactive)
30 | Cc1ccc(S(=O)(=O)N2CCCC2C(=O)NCc2ccccc2F)cc1 (centres undefined) | -7.81% (inactive)
31 | CCN(CC)CCCn1c2c(c(SCC(=O)Nc3ccc4c(c3)OCCO4)nc1=O)CCC2 | 11.9% (inactive)
32 | Cc1ccsc1CN(C)C(=O)CCc1nnc(COc2ccccc2)o1 | -5.48% (inactive)
33 | Cc1ccc(OCC(=O)N/N=C\c2c(C)n(C)c3ccccc23)c([N+](=O)[O-])c1 | -4.6% (inactive)
34 | Cc1[nH]n(-c2ccccc2)c(=O)c1/C=N/NC(=O)COc1ccccc1[N+](=O)[O-] | -5.18% (inactive)
35 | COCCNC(=O)c1onc(CS(=O)(=O)c2cc(C)cc(C)c2)c1C(=O)NCCOC | 5.4% (inactive)
36 | O=C(NCc1ccc2c(c1)OCO2)c1cccc([N+](=O)[O-])c1 | -1.83% (inactive)
37 | COc1ccc(/C=C2/C(=O)N(c3nc4ccccc4s3)N=C2CSc2ccc(Cl)cc2)cc1 | 3.84% (inactive)
38 | NC(=O)c1c(NC(=O)c2ccc([N+](=O)[O-])o2)sc2c1CCCC2 | -5.17% (inactive)
39 | CC(C)N1CCc2c(sc(NC(=O)c3ccc([N+](=O)[O-])o3)c2C(N)=O)C1 | -4.77% (inactive)
40 | Cn1c(=O)cc(OCCCC(=O)NCc2cccnc2)c2ccccc21 | 0.57% (inactive)
41 | COc1ccccc1N1C(=O)c2cccnc2C1=O | -1.48% (inactive)
42 | Cc1cccc(/C=C/C(=O)c2cc(Br)ccc(=O)c2O)c1 | 4.56% (inactive)
43 | CCc1ccc(/C=C/C(=O)c2cc(Br)ccc(=O)c2O)cc1 | -13.9% (inactive)
44 | CCOC(=O)C1(CC)CC(CSc2nc3ccccc3[nH]2)OC1=O (centres undefined) | 5.22% (inactive)
45 | O=C(O)c1cccnc1Sc1ccccc1Cl | -7.16% (inactive)
46 | Clc1ccccc1N1CCN(Cc2c[nH]c3ccccc23)CC1 | -13.8% (inactive)
47 | c1ccc(CN2CCN(Cc3c[nH]c4ccccc34)CC2)cc1 | 1.99% (inactive)
48 | Nc1ccc(Sc2ccc([N+](=O)[O-])cc2)cc1 | -7.65% (inactive)
49 | Nc1ccccc1SC(C[N+](=O)[O-])c1ccccc1 (centres undefined) | 15.4% (inactive)
